ChEMBL document CHEMBL2218924, “A broad activity screen in support of a chemogenomic map for kinase signalling research and drug discovery” (Biochem J, 2013)

These compounds were tested against T1, Dual specificity mitogen-activated protein kinase kinase 6 (Homo sapiens) (UniProt P52564). Conditions: at 10 µM.
T1 sequence (whole entry): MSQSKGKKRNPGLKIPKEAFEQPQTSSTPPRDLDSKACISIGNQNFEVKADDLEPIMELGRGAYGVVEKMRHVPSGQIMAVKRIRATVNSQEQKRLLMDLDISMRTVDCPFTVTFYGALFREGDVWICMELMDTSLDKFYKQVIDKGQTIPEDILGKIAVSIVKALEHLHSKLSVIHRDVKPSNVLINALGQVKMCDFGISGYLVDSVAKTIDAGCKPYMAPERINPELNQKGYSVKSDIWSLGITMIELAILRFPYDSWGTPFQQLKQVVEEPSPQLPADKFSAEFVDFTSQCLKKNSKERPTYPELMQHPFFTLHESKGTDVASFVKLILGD
In the case of `C[S+]([O-])c1ccc(-c2nc(-c3ccc(F)cc3)c(-c3ccncc3)[nH]2)cc1` (stereo not drawn), the residual activity is reported as 3%.
`O=C1Nc2ccc3ncsc3c2/C1=C/c1c[nH]cn1` showed a residual activity of 1%.
`O=C1c2ccccc2-c2nc3nnnn3nc21` was tested, and the residual activity was 116%.
For `CCn1cnc2c(Nc3cccc(Cl)c3)nc(N[C@@H]3CCCC[C@@H]3N)nc21`, the residual activity was 78%.
`COc1cc(OC)c(/C=C2\C(=O)Nc3ccccc32)c(OC)c1` showed a residual activity of 87%.
`COc1ccc2c(c[n+](C)c3c4cc5c(cc4ccc23)OCO5)c1OC` was tested, and the residual activity was 130%.
In the case of `CC(C)[C@H](CO)Nc1nc(Nc2cccc(Cl)c2)c2ncn(C(C)C)c2n1`, the residual activity is reported as 64%.
`O=C1NC(=O)c2c1c1c3ccccc3n3c1c1c2c2ccccc2n1C1CCC3O1` gave a residual activity of 10%.
`N/C(=N\[N+](=O)[O-])N/N=C\c1ccc(-c2cccc([N+](=O)[O-])c2)o1` was tested, and the residual activity was 83%.
Compound `COc1cc2ncnc(Nc3ccc(OCc4ccccc4)cc3)c2cc1OC` has a residual activity of 87%.
`O=c1[nH]c2ccccc2n1C1CCN(Cc2ccc(-c3nc4cc5[nH]cnc5cc4nc3-c3ccccc3)cc2)CC1` gave a residual activity of 90%.
Work on `CC(C)(C)c1cc(C=C(C#N)C#N)cc(Br)c1O` yielded a residual activity of 115%.
`O=[N+]([O-])/C=C/c1ccc2c(c1)OCO2` was tested, and the residual activity was 103%.
